# Test results reported in a collection of fitness landscapes (doi:10.1016/j.celrep.2020.107928).
# In all, about 81,000 sequences were measured (“one-hybrid fitness for binding NBS DNA”: median about -0.1, highest 2% from about 0.36 on). What follows is part of a selection rich in the highest values, with near analogues and random picks from the rest.
# B1: Caulobacter ParB omega fusion; a variant is named by its letters at X, in order, B8GW30 (parent)
# chain: MESVVVGEPGMSEGRRGLGRGLSALLGEVDAAPAQAPGEQLGGSREAPIEILQRNPDQPRRTFREEDLEDLSNSIREKGVLQPILVRPSPDTAGEYQIVAGERAWRAAQRAGLKTVPIMVRELDDLAVLEIGIIENVQRADLNVLEEALSYKVLMEKFERTQENIAQTIGKSXSHVANXMRLLXLPDEVQSYLVSGELTAXHARAIAAAADPVALAKQIIEGGLSVRETEALARKAPNLSAGKSKGGRPPRVKDTDTQALESDLSSVLGLDVSIDHRGSTGTLTITYATLEQLDDLCNRLTRGI
# Variants of: B1
# Experiment: one-hybrid fitness for binding NBS DNA (the Noc-binding site; scaled: cognate 1, non-cognate 0); higher = stronger binding
# Conditions: with NBS DNA site
# Method in brief: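 Fitness here means the log change in variant-to-wild-type read ratio between plasmids sequenced before and after selection. That scale was set so cognate equals 1 and non-cognate equals 0. The selection was a bacterial one-hybrid screen of Caulobacter ParB libraries, four specificity codons randomised, in E. coli USO carrying a HIS3 reporter with the site 19 bp from the promoter, grown 48 hours at 37°C on M9-minus-histidine with 0.1 mM IPTG and 5 mM 3-AT.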
row,Variant,one-hybrid fitness for binding NBS DNA
1,LRFA,≤ 0.2
2,LPEF,≤ 0.2
3,WQTP,≤ 0.2
4,ANVT,≤ 0.2
5,ITKV,≤ 0.2
6,TWPS,≤ 0.2
7,FCRR,0.277
8,LVQT,≤ 0.2
9,QSGM,≤ 0.2
10,QRGP,0.301
11,QPGC,≤ 0.2
12,QRGD,0.293
13,QRGC,0.402
14,QRGS,0.7
15,QRGQ,0.435
16,QCGQ,0.24
17,QRGM,0.436
18,QCGM,≤ 0.2
19,QCGC,0.244
20,QSGQ,≤ 0.2
21,VHHD,≤ 0.2
22,KQFT,≤ 0.2
23,IGSG,≤ 0.2
24,ERAV,≤ 0.2
25,LHVR,≤ 0.2

row,Variant,one-hybrid fitness for binding NBS DNA
1,AGVC,≤ 0.2
2,QSQV,≤ 0.2
3,LPLC,≤ 0.2
4,DDTM,≤ 0.2
5,HYPY,≤ 0.2
6,IAHC,≤ 0.2
7,SVFR,≤ 0.2
8,YVTV,≤ 0.2
9,PPVI,≤ 0.2
10,KLLL,≤ 0.2
11,QSIT,0.353
12,QAPT,0.23
13,QCIT,0.432
14,QPIT,≤ 0.2
15,QRPT,0.576
16,QRIT,0.678
17,QRPG,≤ 0.2
18,QRIP,≤ 0.2
19,RPKK,≤ 0.2
20,VPVE,≤ 0.2
21,TFHR,≤ 0.2
22,VTIG,≤ 0.2
23,DETM,≤ 0.2
24,LSSE,≤ 0.2
25,IPSD,≤ 0.2

row,Variant,one-hybrid fitness for binding NBS DNA
1,QSDH,≤ 0.2
2,QIKN,0.223
3,QSKS,0.645
4,QSVH,≤ 0.2
5,QSKH,0.587
6,QIKS,0.497
7,QPKS,≤ 0.2
8,QCKS,0.711
9,QNKS,0.355
10,QIVS,≤ 0.2
11,TVQG,≤ 0.2
12,DATH,≤ 0.2
13,YDTE,≤ 0.2
14,TATG,≤ 0.2
15,KRHE,≤ 0.2
16,MHPT,≤ 0.2
17,RINQ,≤ 0.2
18,QTAQ,0.251
19,QTFF,≤ 0.2
20,QTFR,0.584
21,QTAR,0.768
22,QTAY,0.306
23,QTFG,≤ 0.2
24,SPYR,≤ 0.2
25,SHAM,≤ 0.2

row,Variant,one-hybrid fitness for binding NBS DNA
1,QYVA,≤ 0.2
2,QYKA,0.531
3,QYNA,0.269
4,QYDA,≤ 0.2
5,QYRA,0.558
6,QYYA,0.271
7,QPFC,≤ 0.2
8,FPTR,≤ 0.2
9,KLDM,≤ 0.2
10,RPQY,≤ 0.2
11,RCSY,≤ 0.2
12,RRQY,0.525
13,RRHY,0.452
14,RSHY,≤ 0.2
15,RRAY,0.405
16,RSSY,≤ 0.2
17,RCQY,≤ 0.2
18,RCHY,0.215
19,RCAY,≤ 0.2
20,RRSY,0.393
21,RRFY,0.314
22,SRQM,≤ 0.2
23,LMKG,≤ 0.2
